Screens from PubChem BioAssay.
Rows were chosen to be rich in hits. Some 7.3% of all compounds tested hit in one or more screens of this group.
HCV inhibitor: blocks hepatitis C virus; Huh7.5.1 HCVcc-Cre infection, luciferase reporter, 44 h; Potency, µM (top dose mostly 41.8 µM), usual class: inhibitors; 3.4% of 340,000 active; active = well fitted inhibition curve with a large enough effect; inconclusive = small, poorly fitted or top-dose-only effect, or another doubt; inactive = no such curve, though single readings can be large or run the other way
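Compounds are dispensed onto cells plated 4 h earlier at 1,000 per well, with HCVcc-Cre virus (about 0.5 moi) added next. Following 44 h of culture, luminescent signal is measured for 15 sec after 15 min with substrate at room temperature.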
FMDV inh: antivirals against foot and mouth disease virus; AID 1159524; FMDV antiviral cell-based qHTS; Potency, µM (highest dose often 57.9 µM), most hits filed as inhibitors; 1.2% of 410,000 active; calls by dose curve; tested in HEK293T cells; note: read-out not given here; nearly all actives have a fitted effect of over 45% in size
Vaccinia Venus: inhibitors of vaccinia virus (Venus reporter) | AID 720580 | Vaccinia virus Venus reporter expression, fluorescence | Potency, µM (titrated, usually from 36.5 µM), usual class: inhibitors | 0.46% of 330,000 active; calls by dose curve; tested in A549 cells; note: nearly all actives have a fitted effect of over 30% in size
HCMV inh: blocks human cytomegalovirus replication | HFF cells, HCMV-luciferase reporter, 72 h; stronger effect = lower value | activity change, negative = inhibition, % at 57.5 µM | 4.5% of 410,000 active | AID 1259415; in the data active = activity change below about -60%; inconclusive = no clear call, values can overlap the other calls; inactive = above about -39%
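After 16 h attachment at 37C, HFF cells received test compound and HCMV-luciferase (1 PFU/cell); reporter luminescence read 72 h later, data normalized against buffer-only and known inhibitor Salinomycin.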
Vaccinia mCherry: vaccinia inhibition (mCherry reporter) | AID 720579 | 0.63% of 310,000 active | Potency, µM (highest dose often 36.5 µM), hits mostly inhibitors | Vaccinia virus mCherry reporter infection, fluorescence; calls by dose curve; tested in A549 cells; note: nearly all actives have a fitted effect of over 35% in size
Large screens that a line does not name were inactive.

CCOC(=O)N1CCN(C(=O)CCl)CC1	HCV inhibitor inconclusive, FMDV inh inconclusive, Vaccinia Venus 3.16µM, Vaccinia mCherry 2.24µM
Cc1ccc2c(c1)c1ccc3c(c1n2C)C(=O)C=CC3=O	HCV inhibitor 11.2µM, FMDV inh 31.6µM, HCMV inh inconclusive (no result: Vaccinia Venus, Vaccinia mCherry)
O=C(NCC1OCCc2ccccc21)c1ccc(NC(=O)c2ccc(Cl)cc2)cc1 (stereo unspecified)	HCV inhibitor 4.5µM, Vaccinia Venus inconclusive, HCMV inh -82, Vaccinia mCherry inconclusive
CC(O)CNC(=O)C(=O)Nc1c2c(nn1-c1ccc(Cl)cc1)CSC2 (stereo unspecified)	none (no result: HCV inhibitor)
COc1ccc(CCNC(=O)CSC(=O)c2ccccc2)cc1OC	HCMV inh -60 (no result: Vaccinia Venus, Vaccinia mCherry)
Cc1cccc(NC(=O)C2CCC(CNS(=O)(=O)c3csc(C(N)=O)c3)CC2)c1C (stereo unspecified)	none (no result: HCV inhibitor)
CSc1ncc(C(=O)Nc2cc(Cl)ccc2C)c(-c2ccccc2)n1	HCMV inh inconclusive (no result: HCV inhibitor)
Cc1ccc(NC(=O)CCCn2c(=O)c3cccn3c3cccnc32)cc1C	HCMV inh inconclusive (no result: HCV inhibitor)
O=C(COC(=O)c1cccnc1)Nc1ccc2c(c1)OCO2	HCMV inh -84 (no result: Vaccinia Venus, Vaccinia mCherry)
CCOC(=O)c1c(-n2c(C)cc(C=O)c2C)sc2c1CCCC2	HCV inhibitor inconclusive (no result: Vaccinia Venus, Vaccinia mCherry)
O=C(Nc1cc2c3c(c1)C1CCCC1CN3CC1CCCC21)c1ccccc1 (stereo unspecified)	HCV inhibitor 16µM, HCMV inh -69 (no result: Vaccinia Venus, Vaccinia mCherry)
CC[n+]1ccccc1/C=C1\Sc2ccc(C)cc2N1C	HCV inhibitor 6.3µM, FMDV inh inconclusive, HCMV inh -97 (no result: Vaccinia Venus, Vaccinia mCherry)
COCC1CCN(Cc2nc(COc3ccccc3)no2)C1 (stereo unspecified)	none
CCN(CC)c1cc(C)c2cc(NC(=O)/C=C/c3cc(OC)c(OC)c(OC)c3)ccc2n1	HCMV inh -100 (no result: HCV inhibitor)
Cc1nn(CC(=O)N2CCN(c3ccccc3)CC2)c(=O)c2cc3cc(F)ccc3n12	none (no result: HCV inhibitor)
O=C1NCCCc2c1oc1ccc(O)cc21	HCMV inh -63 (no result: Vaccinia Venus, Vaccinia mCherry)
CC(Oc1cccc(Cl)c1)C(=O)Nc1ccc(S(=O)(=O)NC2=NCCCCC2)cc1 (stereo unspecified)	HCV inhibitor inconclusive
Cc1cc(C)cc(NC(=S)Nc2ccc(Cl)c(Cl)c2)c1	HCMV inh -68
CC(C)CCN1C(=O)c2ccccc2CC1(C)C(=O)NC1CCC(C)CC1 (stereo unspecified)	HCMV inh inconclusive (no result: HCV inhibitor)
NS(=O)(=O)c1ccc2c(c1)C1C=CCC1C(C1CC=CCC1)N2 (stereo unspecified)	HCV inhibitor inconclusive (no result: Vaccinia Venus, Vaccinia mCherry)
Cc1cccc(C(=O)N[C@H](C(=O)Nc2nnc(C3CC3)s2)C(C)C)c1	none
CC(C)C(=O)OCc1cc(=O)n2nc(C3CC3)sc2n1	none (no result: HCV inhibitor)
CCNC(=S)N1CCN(c2nc(-c3cccc(OC)c3)cs2)CC1	HCV inhibitor inconclusive (no result: Vaccinia Venus, Vaccinia mCherry)
COc1cccc(-c2ccc3ncnc(NCc4cccnc4)c3c2)c1	FMDV inh inconclusive, HCMV inh -77 (no result: HCV inhibitor, Vaccinia Venus, Vaccinia mCherry)
CC(C)c1onc(C(=O)N2CCN(c3ccc(F)cc3)CC2)c1[N+](=O)[O-]	none (no result: HCMV inh)
CCOc1ccc(C(=O)OCc2cc(=O)n3cc(C)sc3n2)cc1	none (no result: HCV inhibitor)
Cc1ccc(N=Nc2ccc(O)c3ncccc23)cc1C	HCV inhibitor inconclusive, HCMV inh -98 (no result: Vaccinia Venus, Vaccinia mCherry)
CCCN(CCC)S(=O)(=O)c1ccc(C(=O)N2CCn3c4c(c5cc(C)ccc53)CCCC42)cc1 (stereo unspecified)	none (no result: HCV inhibitor)
COc1cc(OC)c(NS(=O)(=O)c2c(C(=O)N3CCC(C)CC3)c(C)n(C)c2C)cc1Cl	none (no result: HCV inhibitor)
COc1ccc(C(=O)Nc2ccc3[nH]ccc3c2)cc1	HCV inhibitor inconclusive, FMDV inh 8.9µM, Vaccinia mCherry inconclusive
CCOC(=O)c1ccccc1NC(=O)N1CCN2CCCCC2C1 (stereo unspecified)	none (no result: HCV inhibitor)
Clc1ccc(Nc2ncnc3c2cnn3-c2ccccc2)cc1	Vaccinia Venus inconclusive
COc1ccc2cc(CN(Cc3cccs3)Cc3nnnn3Cc3ccccc3)c(=O)[nH]c2c1	HCMV inh -99.4 (no result: Vaccinia Venus, Vaccinia mCherry)
Cc1ccc(NC(=O)C(=O)NCC(c2cccnc2)N2CCN(Cc3ccccc3)CC2)cc1 (stereo unspecified)	FMDV inh inconclusive (no result: HCV inhibitor)
Cc1ccc(-n2nc(C(=O)N3CCC(C)CC3)c(=O)n(C)c2=O)cc1	none (no result: HCV inhibitor)
COc1ccc(-c2cn3cccnc3n2)cc1NC(=O)c1cc(C)cc(C)c1	none (no result: HCV inhibitor)
COc1cccc(-c2cc(C(=O)Nc3c(C)n(C)n(-c4ccccc4)c3=O)no2)c1	HCV inhibitor inconclusive, HCMV inh -107.9
COc1cccc(OC)c1C(=O)Nc1cc(C)nn1-c1nc2ccccc2[nH]1	HCV inhibitor 11.2µM
CC(=O)N[C@@H](C=O)[C@@H](O)[C@H](O)[C@H](O)CO	none (no result: HCV inhibitor, HCMV inh)
O=C(Nc1cccc(Cl)c1)c1cccc(Oc2ccc([N+](=O)[O-])cc2Cl)c1	HCV inhibitor inconclusive, FMDV inh inconclusive, HCMV inh -89 (no result: Vaccinia Venus, Vaccinia mCherry)
C/C(=N\NC(=O)c1c(C)nc2ccccn12)c1ccc(O)cc1O	HCV inhibitor 6.3µM, Vaccinia Venus inconclusive, HCMV inh -82, Vaccinia mCherry inconclusive
CC(C)CNC(=S)N1CCN(c2nc(-c3ccc(Cl)cc3)cs2)CC1	HCV inhibitor 11µM, HCMV inh inconclusive, Vaccinia mCherry inconclusive
Cc1cccc(N2C(=O)NC(=O)/C(=C/c3ccc([N+](=O)[O-])o3)C2=O)c1	none (no result: HCMV inh)
Cc1nnnn1/C(=C\c1ccccc1)C(=O)OCC(=O)Nc1ccc(Cl)cc1F	HCV inhibitor inconclusive, FMDV inh 28.2µM, Vaccinia Venus inconclusive, HCMV inh -95.3
CCCCn1c(NC(=O)c2ccccc2)c(C#N)c2nc3ccccc3nc21	HCV inhibitor inconclusive, HCMV inh -67 (no result: FMDV inh)
COc1cc(C(=S)N2CCOCC2)cc(OC)c1OC(=O)c1ccccc1[N+](=O)[O-]	HCV inhibitor 16µM
COc1ccc(S[C@]2(C(=O)N3CCCC3)CC(=O)N(c3ccc(Cl)cc3)[C@@H]2c2ccc(OC)cc2)cc1	none (no result: HCV inhibitor, FMDV inh, Vaccinia Venus, Vaccinia mCherry)
CCOc1ccc(N(CC(=O)NC2CC3CCC2C3)S(=O)(=O)c2ccccc2)cc1 (stereo unspecified)	none
COc1ccc(N(C)C(=O)c2cc3c(s2)-c2ccccc2S(=O)(=O)C3)cc1	HCV inhibitor inconclusive
Cc1ccc(C2=CC(=O)N(CCC(N)=O)C2)cc1	none (no result: HCV inhibitor, FMDV inh, Vaccinia Venus, Vaccinia mCherry)
O=C(Cc1ccccc1)Nc1c(C(=O)Nc2ccccc2F)oc2ccccc12	none (no result: HCV inhibitor)
CCOC(=O)CSc1nc(-c2ccc(F)cc2)cc(C(F)(F)F)c1C#N	FMDV inh 32µM (no result: HCV inhibitor)
CCN1CCN(C(=O)C2CCN(c3nnc(C)c4c(C)n(-c5ccc(C)cc5)nc34)CC2)CC1	HCV inhibitor 8.9µM, FMDV inh inconclusive (no result: Vaccinia Venus, Vaccinia mCherry)
Cc1ccc(-c2nnc(N3CCN(c4ccccn4)CC3)c3ccccc23)cc1	HCV inhibitor inconclusive, FMDV inh 22µM, Vaccinia Venus 18µM, Vaccinia mCherry 11µM
CC(C)NC(=S)NC(=O)/C=C/c1ccc(F)cc1	HCMV inh -76
Cc1cccc(CS(=O)(=O)c2ncc(Cl)c(C(=O)NCc3ccccc3)n2)c1	HCV inhibitor inconclusive, FMDV inh 32µM, HCMV inh -92
CC/C(CC(c1ccccc1)c1c(O)c2ccccc2oc1=O)=N\NC(N)=S (stereo unspecified)	Vaccinia Venus inconclusive, Vaccinia mCherry 14µM
Cc1nc(C)c(C(=O)NNS(=O)(=O)c2ccc3ccccc3c2)s1	HCV inhibitor 13µM, HCMV inh -73, Vaccinia mCherry inconclusive
CCCCCC(=O)O[C@]1(C(C)=O)CC[C@H]2[C@@H]3CCC4=CC(=O)CC[C@]4(C)[C@H]3CC[C@@]21C	HCV inhibitor inconclusive, HCMV inh -67.6, Vaccinia mCherry inconclusive
